# Screens from PubChem BioAssay.
# Pf Dd2 growth – qHTS Primary assay for Inhibitors of Plasmodium falciparum Dd2 growth in vitro; AID 1347417, 2020; P. falciparum Dd2 growth, SYBR Green, 72 h; Potency, µM (titrated, usually from 28.9 µM), without a hit: at the highest dose activity, negative = inhibition, most hits filed as inhibitors; 120,000 tested, 4.3% active; active = well fitted inhibition curve with a large enough effect;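 note: plate controls were DMSO vehicle for no effect and reference drug for full effect; nearly all actives have a fitted effect of over 65% in size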
#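 Readout: SYBR Green fluorescence, 485 nm excitation, 535 nm emission, after ~16 h lysis at 37C. Before that, Dd2-infected red cells (2.5% hematocrit) grew 72 h with compound, 29 uM top final concentration.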
# Active calls of the source: *; i = inactive; [ ] = remark or other dose. Only a selection was taken, and hits are over-represented in it overall. Potency is the fitted concentration of half-maximal effect.
SMILES,Pf Dd2 growth
Cc1nc(-c2ccc(F)cc2)n(Cc2ccc(F)cc2F)c(=O)c1CCO,i
COc1ccc(CCNC(=O)c2cc3n(n2)CC(c2ccc(Cl)cc2)OC3)cc1OC (stereo not drawn),-17%
CC(=O)N1C[C@H](NC(=O)c2cnc(N)nc2-c2ccccc2)[C@@H](C2CC2)C1,-4%
COCCC(=O)N1CCc2nnc([C@@H]3C[C@@H](O)CN3C(C)C)n2CC1,i
Fc1ccc(CN2CCn3c(nnc3C3CCCNC3)C2)cc1 (stereo not drawn),-8%[44.1 µM]
Cc1noc(C)c1-c1cc2cc(C(C)C)oc2c(NCCN2CCOCC2)n1,10µM*
COc1ccc(C(=O)NC2CCN(c3cnn(CC4CC4)c(=O)c3)CC2)c(OC)c1,7.9µM*
COCCNC(=O)[C@H]1O[C@H](CCN(CCOC)CCOC)CC[C@@H]1O,-2%[44.1 µM]
COc1ccc(Nc2ncc3c(n2)CCN(Cc2ccc(Br)s2)C3)c(OC)c1,10µM*
Cc1ccc(Cn2c(C3CCN(C(=O)c4ccc(C)cc4)CC3)n[nH]c2=O)cc1,-24%
COc1ccc(-c2noc(CC3CCN(C(=O)c4cc(F)cc(F)c4)CC3)n2)cc1,-26%
Cc1ccc(Cl)cc1N1CCN(C(=O)CCc2nnc3n(C)c(=O)c4ccccc4n23)CC1,-19%
CN(C)c1ccc(CN2CCC3(COc4ccccc4C(=O)N3)C2)cc1 (stereo not drawn),1%
Cc1cccc(OCC(=O)Nc2ccccc2OCc2cc(=O)n3cc(C)ccc3n2)c1,18%
COc1ccc(/C=C\c2onc(C)c2S(=O)(=O)N2CCC(C(=O)Nc3ccc(F)cc3F)CC2)cc1,-5%
CS(=O)(=O)N1CCC(N2C(=O)C3(CCCCC3)C2c2ccncc2)CC1 (stereo not drawn),-3%
CCOc1ccccc1C(=O)N1C[C@@H](CN2CCCN(C)CC2)[C@@H](CO)C1,-3%
Cc1ccc(-n2ncc(C(=O)Nc3ccc4c(c3)OCO4)c2C2CCN(C(=O)OC(C)(C)C)CC2)cc1,-18%
Cc1ccc(N(C)S(=O)(=O)c2ccc(-c3coc(C)n3)cc2)cc1,10%
CN1CCC2(CCC1=O)CN(Cc1nc3c(s1)CCCC3)CCN2C (stereo not drawn),-1%
CCOc1ccc(NC(=O)Cn2c(=O)n(CC3CCC(C(=O)NCCc4ccccc4)CC3)c(=O)c3ccccc32)cc1 (stereo not drawn),-10%
CC1=C[C@@H](CNC2CCOCC2)[C@H](C(C)C)C[C@H]1Cc1nc2ccc(Cl)cc2[nH]1,7.1µM*
Cc1ccccc1NC(=O)CN1C(=O)C(c2ccccc2)=NC12CCCCCC2,i
CC(NC(=O)CN(c1ccc(Cl)cc1Cl)S(=O)(=O)c1ccccc1)c1ccccc1 (stereo not drawn),i
CN(Cc1ccccc1)C(=O)[C@H]1O[C@H](CCN2CCOCC2)CC[C@@H]1O,-11%[44.1 µM]
SMILES,Pf Dd2 growth
O=C1CC(c2ccccc2)N(C(=O)CNC(=O)c2ccco2)CCCCCCN1 (stereo not drawn),1%
CN(C)C[C@@H]1CN(c2ncccn2)C[C@H]1NS(=O)(=O)c1cccnc1,i
COc1ccc(C(=O)N2CCC3(CC2)C(=NC2CCCCC2)NC(=O)N3c2cc(F)cc(F)c2)cc1,-24%
CCOc1ccc(NC(=O)c2cc3nc(-c4ccc(OC)cc4)cc(C(F)(F)F)n3n2)cc1,70%
COc1ccc(C)cc1NC(=O)C(=O)NCC1(c2ccccc2)CCCC1,15%
CC(C)c1ccc(CNC(=O)c2ccc3c(c2)N(C)C2CCCCN2C3=O)cc1 (stereo not drawn),2.2µM*
Cc1ccc(CCNC(=O)c2cc3c(-c4ccccc4F)nn(C)c3s2)cc1,19%
O=C(NCc1ccccn1)c1nn(-c2ccccc2Cl)nc1CO,6%
N#Cc1ccc(C(=O)NC2CCN(c3ccccc3)C2=O)cc1 (stereo not drawn),-3%
Cc1cc(C(=O)N2CCN(c3cccc(Cl)c3)CC2)c2c(C)nn(-c3ccccc3Cl)c2n1,11µM*
O=C(Cn1nc2c(cc1=O)CCCCC2)NC1CCCc2c1[nH]c1ccccc21 (stereo not drawn),-5%
O=C1Nc2ccccc2C12CCN(S(=O)(=O)c1cccc(C(F)(F)F)c1)CC2,8%
COC(=O)c1cc(NC(=O)Cn2ncc3c([nH]c4ccccc43)c2=O)cc(C(=O)OC)c1,69%
Cc1ccccc1Nc1sc(C(=O)c2ccccc2)c(N)c1S(C)(=O)=O,i[5.79 µM]
O=C(O)CCCC(=O)N1Cc2ccccc2CC2(CCCCN2CCc2ccccc2)C1 (stereo not drawn),-20%
COCCN1CCCC1c1nc(C2CN(C(=O)c3ncccc3C)C2)no1 (stereo not drawn),i
COc1ccc(OCC(O)Cn2c(=N)n(CCN3CCCCC3)c3ccccc32)cc1 (stereo not drawn),7.9µM*
CCOC(=O)N1CCN(S(=O)(=O)N2CCCC(C(=O)NCc3cc(Br)ccc3OC)C2)CC1 (stereo not drawn),-24%
CCN1CCN(Cc2nc3cc(NC(=O)c4cccc([N+](=O)[O-])c4)ccc3n2CC)CC1,7.9µM*
COc1ccccc1OC(C)C(=O)N1CCC(c2nc3ccccc3s2)CC1 (stereo not drawn),53%
O=c1oc2c(CN3CCN(CCO)CC3)c(O)ccc2cc1-c1ccccc1,-17%
CCOC(=O)C1CCN(c2c(C(=O)c3ccc(OC)cc3)cnc3ccccc23)CC1,8.9µM*
C=CCNC(=O)NC[C@H]1C[C@@H]2CCN1C[C@@H]2c1cc(-c2ccco2)nc(C)n1,-3%[44.1 µM]
CC(C)(C)C1CCc2c(sc(NC(=O)c3ccc(Cl)cc3)c2C(=O)NCc2ccco2)C1 (stereo not drawn),5.6µM*
Cc1ccc(C)c(-n2cc(CN(C)CCO)c(-c3ccccc3)n2)c1,-18%
SMILES,Pf Dd2 growth
COc1ncccc1-c1cnc2[nH]cc(CC(=O)Nc3ccccc3C)c2c1,10µM*
CCN(CC)CCNC(=O)c1ccc(-n2c(-c3ccccc3)cc3c2CCCC3)cc1,7.9µM*
CCn1cc(-c2ccncc2)cc1C(=O)N1CCOCC1,-4%
Cc1noc2c(NCC3CCOCC3)cc(-c3ccc(F)cc3)nc12,i
COc1ccc(Cl)cc1NC(=O)CN1Cc2ccccc2C1=O,i
COCC(=O)Nc1ccc(-c2noc([C@@H]3CCCN3CC(C)C)n2)cn1,11µM*
COc1ccc(CN2CC[C@H](c3nc4ccc(C)cc4[nH]3)C2)cc1,i
CC(C)(C)OC(=O)N1CCC(c2c(C(=O)NC3CCCCC3)cnn2-c2ccc(F)cc2F)CC1,-11%
CS(=O)(=O)c1ccc(CN2CC[C@H](c3nc4ncccc4[nH]3)C2)cc1,-23%[44.1 µM]
O=C(O)CCn1ncc2cc(OC3CCN(C(=O)Oc4ccccc4)CC3)ccc21,i
O=C(NCc1ccccc1)C(=O)NCC(c1cccs1)S(=O)(=O)c1cccs1 (stereo not drawn),24%
COCCC(=O)N1CCC(N2C[C@H](O)C[C@H]2C(=O)NC2CCCCC2)CC1,3%
COc1ccccc1N1CCCc2ncc(C(=O)NCCc3c[nH]c4ccccc34)cc21,-19%[44.1 µM]
CCOC(=O)c1cccc(NC(=O)NCc2ccc3c(c2)CCN3C(=O)CC)c1,8%
O=S(=O)(c1ccccc1C(F)(F)F)N1CCC2(CCCNC2)C1 (stereo not drawn),7.9µM*
CCCCN(CCCC)CC(O)Cn1cc(/C=C/C(=O)c2ccccc2)c2ccccc21 (stereo not drawn),0.89µM*
COc1cccc(NC(=O)c2ccc(CNS(=O)(=O)c3ccc4c(c3)C(C)(C)C(=O)N4C)cc2)c1,-5%
O=C1NCCCCCN(C(=O)c2ccoc2)[C@H]2CCC[C@@H]12,19%
